# Structures can show the parent of a compound that is named as a salt. A number with no mark means an inactive call.
# What was measured:
# Settings in all cases: 20 µM
# [1] = test system: Salmonella enterica typhimurium; assay: growth AUC normalised to DMSO control (fraction of control); higher = less growth inhibition, active = hit call of the paper
# Method in brief: (§1)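 For the AUC endpoint, growth curves were integrated by the trapezoidal rule up to the exponential-to-stationary transition and normalised to DMSO controls on the same plate. The curves came from OD578 readings taken hourly for 24 h, in three biological replicates. Pathogens had been passaged anaerobically twice and inoculated at an OD578 of 0.01 into pre-reduced mGAM plates carrying 20 μM compound and 1% DMSO, sealed with breathable membranes. Medium for Haemophilus parainfluenzae also contained hemin and NAD.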
# Shigella flexneri = assay: as above
# Method in brief: as §1
# Vibrio cholerae = assay: as above
# Method in brief: as §1
# [2] = test system: Yersinia pseudotuberculosis; assay: as above
# Method in brief: as §1
# P. vulgatus RND KO = assay: growth AUC normalised to DMSO control (median) (fraction of control); higher = less growth inhibition, active = hit call of the paper
# Method in brief: (§2)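 Area under the growth curve, calculated by the trapezoidal rule up to entry into stationary phase, was normalised to vehicle wells on the same plate. Strains had been passaged twice overnight without oxygen and then grown in mGAM in 96-well plates from OD578 0.01, each with an approved-drug library compound at 20 μM in 1% DMSO. OD578 was read hourly over 24 h in an anaerobic incubator, and the median of three biological replicates is given.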
# P. vulgatus WT = assay: as above
# Method in brief: as §2
# [3] = test system: S. enterica typhimurium WT; assay: as above
# Method in brief: as §2
# [4] = test system: S. enterica typhimurium tolC KO; assay: as above
# Method in brief: as §2
# 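Throughout, for growth AUC normalised to DMSO control (median): active when median AUC fell below 0.1.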
SMILES,growth AUC normalised to DMSO control [1],growth AUC normalised to DMSO control (Shigella flexneri),growth AUC normalised to DMSO control (Vibrio cholerae),growth AUC normalised to DMSO control [2],growth AUC normalised to DMSO control (P. vulgatus RND KO),growth AUC normalised to DMSO control (P. vulgatus WT),growth AUC normalised to DMSO control [3],growth AUC normalised to DMSO control [4]
CCCCCCCCCCCCCCCC[N+](C)(C)CCN(Cc1ccc(OC)cc1)c1ncccn1 [Thonzonium bromide],0.999,0.979,0.944,1.01,0.878,0.883,1,1
Cc1nccn1CC1CCc2c(c3ccccc3n2C)C1=O (stereo not given) [Ondansetron hydrochloride],1.01,1.04,1.01,1,1.01,1.04,1,0.984
COCCOC(=O)C1=C(C)NC(C)=C(C(=O)OC(C)C)C1c1cccc([N+](=O)[O-])c1 (stereo not given) [Nimodipine],0.984,0.939,0.956,0.957,1.02,1,0.991,0.967
Nc1nc(Cl)nc2c1ncn2[C@H]1C[C@H](O)[C@@H](CO)O1 [Cladribine],0.985,0.949,0.982,1,1.01,1.02,0.915,0.911
CN(C)CCC=C1c2ccccc2C=Cc2ccccc21 [Cyclobenzaprine hydrochloride],0.98,0.955,0.866 (active),0.998,0.933,0.936,1,0.853
CO[C@@]1(NC(=O)Cc2cccs2)C(=O)N2C(C(=O)O)=C(COC(N)=O)CS[C@@H]21 [Cefoxitin sodium salt],0.00626 (active),0.0351 (active),0.307 (active),0.0451 (active),0.018 (active),0.0178 (active),0.00954 (active),0.0113 (active)
C/C=C(/C(=C/C)c1ccc(O)cc1)c1ccc(O)cc1 [Dienestrol],1,1.04,0.969,1.02,0.015 (active),0.264,1,0.857
C[C@]12CCC(=O)C=C1CC[C@@H]1[C@@H]2C(=O)C[C@@]2(C)[C@H]1CC[C@]2(O)C(=O)CO [Cortisone],0.993,0.945,0.983,0.982,0.994,1,1,0.995
Cc1c(N(C)CS(=O)(=O)O)c(=O)n(-c2ccccc2)n1C [Dipyrone sodium salt],1.02,1.03,1.09,1.02,0.999,0.996,1.01,0.999
OC(CCCN1CCCCC1)(c1ccccc1)c1ccccc1 [Diphenidol hydrochloride],0.999,1,1,1.01,1.04,1.04,1,0.987
O=C(CCCN1CCC(O)(c2ccc(Cl)cc2)CC1)c1ccc(F)cc1 [Haloperidol],0.976,0.966,0.97,0.966,0.965,0.963,0.998,0.962
O=C(O)COCCN1CCN(C(c2ccccc2)c2ccc(Cl)cc2)CC1 (stereo not given) [Cetirizine dihydrochloride],1,0.994,0.988,0.981,1,1.01,1.01,0.994
O=C(O)CN(CCN(CC(=O)O)CC(=O)O)CCN(CC(=O)O)CC(=O)O [Pentetic acid],1,1.01,1.03,1.07,1.05,1.08,1.02,0.998
CCn1nc(C(=O)O)c(=O)c2cc3c(cc21)OCO3 [Cinoxacin],0.0189 (active),0.0786 (active),0.0544 (active),0.0459 (active),1,1.01,0.0574 (active),0.0349 (active)
CCc1nn(CCCN2CCN(c3cccc(Cl)c3)CC2)c(=O)n1CCOc1ccccc1 [Nefazodone hydrochloride],1,0.985,0.932,1.01,0.928,0.922,1,0.894
CCOC(=O)[C@H](CCc1ccccc1)N[C@@H](C)C(=O)N1CCC[C@H]1C(=O)O [Enalapril maleate],1,1.04,1.03,1.02,1,1.02,1.01,0.997
COc1ccccc1OCC(O)CO (stereo not given) [Guaifenesin],0.998,1.02,1.01,0.992,0.984,0.987,0.995,0.99
COc1ccc(CC(C)NCC(O)c2ccc(O)c(NC=O)c2)cc1 (stereo not given) [Formoterol fumarate],1.01,1.07,0.995,1.05,1.01,1.02,1.01,0.998
CNCC(O)c1ccc(O)c(O)c1 (stereo not given) [Racepinephrine hydrochloride],1.03,1.02,1.09,1.04,1.01,1,1.01,1
CCC(=O)OCC(=O)[C@@]1(OC(=O)CC)[C@H](C)C[C@H]2[C@H]3[C@H]([C@@H](O)C[C@@]21C)[C@@]1(C)C=CC(=O)C=C1C[C@H]3Cl [Alclometasone dipropionate],1,0.974,0.999,1.01,1.03,1.04,1,1
CCN(CC)CC(=O)Nc1c(C)cccc1C [Lidocaine hydrochloride],0.999,1.02,1.01,1,1.02,1.03,0.963,0.996
Cc1cccc(N(C)C(=S)Oc2ccc3ccccc3c2)c1 [Tolnaftate],0.953,1.02,0.991,0.986,1,1.04,1,0.981
C[C@H](N)[C@H](O)c1cccc(O)c1 [Metaraminol bitartrate],0.992,0.972,0.984,1.01,0.993,0.989,0.994,1
CN1CCC(=C2c3ccccc3CC(=O)c3sccc32)CC1 [Ketotifen fumarate],1.01,0.999,0.985,1.01,0.979,0.997,1.01,0.999
CCCN(CCC)S(=O)(=O)c1ccc(C(=O)O)cc1 [Probenecid],1.02,1.03,1.02,1.02,1,1.02,1.02,0.895
CC(=O)Nc1nnc(S(N)(=O)=O)s1 [Acetazolamide],0.969,0.962,1.03,0.984,0.995,0.974,0.994,0.998
COC1=C(OC)C(=O)C(CCCCCCCCCCO)=C(C)C1=O [Idebenone],1.02,1.01,0.989,1.02,0.913,0.95,1.01,0.972
CC1CCc2cc(F)cc3c(=O)c(C(=O)O)cn1c23 (stereo not given) [Flumequine],0.00993 (active),0.0348 (active),0.0549 (active),0.0304 (active),0.801,0.647,0.0214 (active),0.00721 (active)
Cc1ncc([N+](=O)[O-])n1CC(O)CCl (stereo not given) [Ornidazole],0.995,0.987,1.01,0.964,0.0124 (active),0.00943 (active),0.99,0.99
O=C(NCC1CCCCN1)c1cc(OCC(F)(F)F)ccc1OCC(F)(F)F (stereo not given) [Flecainide acetate],0.995,0.966,0.988,0.989,1,1.03,1,1
